# Results: ChEMBL document CHEMBL5308504, “Tm Shift (DSF) assay results for EUbOPEN Chemogenomics Library” (2023)
# Several values for one entry are separate records, joined by “and”; a condition that tells them apart may be missing. Identical values can stand only once.
# Tests used:
# Conditions in all cases: Compound concentration 20.0 uM, Protein concentration 2.0 uM, Result type QC Liability
# [1] = target: Tyrosine-protein kinase ABL1 (Homo sapiens) (UniProt P00519)
# [2] = target: Cyclin-dependent kinase 2 (Homo sapiens) (UniProt P24941)
# [3] = target: Casein kinase I isoform delta (Homo sapiens) (UniProt P48730)
# [4] = target: Glycogen synthase kinase-3 beta (Homo sapiens) (UniProt P49841)
# [5] = target: Mitogen-activated protein kinase 1 (Homo sapiens) (UniProt P28482)
# [6] = target: T1, Aurora kinase A (Homo sapiens) (UniProt O14965)
# T1 sequence (whole entry): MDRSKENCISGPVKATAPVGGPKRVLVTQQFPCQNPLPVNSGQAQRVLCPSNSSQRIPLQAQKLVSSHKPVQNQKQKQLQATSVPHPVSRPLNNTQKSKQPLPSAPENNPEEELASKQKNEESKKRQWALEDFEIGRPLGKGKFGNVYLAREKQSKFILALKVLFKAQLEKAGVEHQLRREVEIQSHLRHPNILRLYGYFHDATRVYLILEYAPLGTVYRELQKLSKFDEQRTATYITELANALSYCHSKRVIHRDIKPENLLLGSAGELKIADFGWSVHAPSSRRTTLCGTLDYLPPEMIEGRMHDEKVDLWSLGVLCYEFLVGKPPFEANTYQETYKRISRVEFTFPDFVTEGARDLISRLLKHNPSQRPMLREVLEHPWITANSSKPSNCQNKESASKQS
# Chain of Glycogen synthase kinase-3 beta (Homo sapiens) (P49841 whole entry, looked up): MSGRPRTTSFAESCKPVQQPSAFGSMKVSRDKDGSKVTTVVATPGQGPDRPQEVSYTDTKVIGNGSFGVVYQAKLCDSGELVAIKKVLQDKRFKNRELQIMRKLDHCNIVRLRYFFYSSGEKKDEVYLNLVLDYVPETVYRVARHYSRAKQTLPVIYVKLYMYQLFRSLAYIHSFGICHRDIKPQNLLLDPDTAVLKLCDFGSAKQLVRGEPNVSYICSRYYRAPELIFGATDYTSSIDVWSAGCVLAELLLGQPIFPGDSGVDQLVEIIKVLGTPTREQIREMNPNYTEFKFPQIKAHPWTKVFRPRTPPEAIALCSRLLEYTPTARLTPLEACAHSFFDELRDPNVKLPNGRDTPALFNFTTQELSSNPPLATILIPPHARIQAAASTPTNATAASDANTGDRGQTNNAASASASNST
# Chain of Casein kinase I isoform delta (Homo sapiens) (P48730 whole entry, looked up, canonical isoform): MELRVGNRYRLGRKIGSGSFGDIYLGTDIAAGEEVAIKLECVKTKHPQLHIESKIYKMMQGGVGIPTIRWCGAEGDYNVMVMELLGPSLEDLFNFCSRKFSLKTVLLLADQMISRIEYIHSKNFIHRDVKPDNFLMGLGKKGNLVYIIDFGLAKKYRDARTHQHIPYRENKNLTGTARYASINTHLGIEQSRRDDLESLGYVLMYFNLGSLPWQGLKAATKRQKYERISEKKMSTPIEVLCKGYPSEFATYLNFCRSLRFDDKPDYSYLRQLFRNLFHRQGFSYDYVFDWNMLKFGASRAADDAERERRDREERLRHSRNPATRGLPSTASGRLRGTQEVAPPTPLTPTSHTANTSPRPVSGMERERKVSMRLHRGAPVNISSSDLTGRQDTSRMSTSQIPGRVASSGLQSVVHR
# Chain of Tyrosine-protein kinase ABL1 (Homo sapiens) (P00519 whole entry): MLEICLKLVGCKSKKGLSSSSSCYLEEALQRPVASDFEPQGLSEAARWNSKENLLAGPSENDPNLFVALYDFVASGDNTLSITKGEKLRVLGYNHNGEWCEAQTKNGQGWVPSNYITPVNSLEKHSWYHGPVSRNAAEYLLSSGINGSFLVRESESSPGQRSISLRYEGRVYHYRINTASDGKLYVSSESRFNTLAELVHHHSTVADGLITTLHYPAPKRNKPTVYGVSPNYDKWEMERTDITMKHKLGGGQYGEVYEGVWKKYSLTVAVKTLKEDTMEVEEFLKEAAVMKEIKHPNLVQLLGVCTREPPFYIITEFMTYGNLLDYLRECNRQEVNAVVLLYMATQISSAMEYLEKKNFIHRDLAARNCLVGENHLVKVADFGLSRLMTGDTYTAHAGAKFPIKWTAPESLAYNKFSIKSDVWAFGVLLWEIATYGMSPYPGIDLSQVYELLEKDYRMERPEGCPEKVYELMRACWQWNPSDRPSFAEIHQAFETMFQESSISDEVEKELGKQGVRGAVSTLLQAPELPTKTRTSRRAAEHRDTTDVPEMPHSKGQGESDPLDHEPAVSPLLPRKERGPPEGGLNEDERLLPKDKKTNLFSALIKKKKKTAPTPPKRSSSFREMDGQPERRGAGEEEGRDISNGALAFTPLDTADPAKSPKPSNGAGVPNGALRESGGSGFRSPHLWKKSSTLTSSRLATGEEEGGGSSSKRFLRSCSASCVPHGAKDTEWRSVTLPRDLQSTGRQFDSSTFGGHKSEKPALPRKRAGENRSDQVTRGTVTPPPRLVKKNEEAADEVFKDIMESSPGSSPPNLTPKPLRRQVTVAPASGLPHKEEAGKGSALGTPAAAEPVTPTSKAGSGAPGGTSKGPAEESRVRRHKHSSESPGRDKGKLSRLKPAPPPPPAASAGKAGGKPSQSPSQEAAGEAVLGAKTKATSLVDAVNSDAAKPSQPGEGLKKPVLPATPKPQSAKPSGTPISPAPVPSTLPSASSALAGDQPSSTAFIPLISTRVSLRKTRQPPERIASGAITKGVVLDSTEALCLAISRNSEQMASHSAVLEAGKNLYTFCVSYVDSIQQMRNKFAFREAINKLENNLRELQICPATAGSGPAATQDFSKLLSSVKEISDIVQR
# Chain of Mitogen-activated protein kinase 1 (Homo sapiens) (P28482 whole entry): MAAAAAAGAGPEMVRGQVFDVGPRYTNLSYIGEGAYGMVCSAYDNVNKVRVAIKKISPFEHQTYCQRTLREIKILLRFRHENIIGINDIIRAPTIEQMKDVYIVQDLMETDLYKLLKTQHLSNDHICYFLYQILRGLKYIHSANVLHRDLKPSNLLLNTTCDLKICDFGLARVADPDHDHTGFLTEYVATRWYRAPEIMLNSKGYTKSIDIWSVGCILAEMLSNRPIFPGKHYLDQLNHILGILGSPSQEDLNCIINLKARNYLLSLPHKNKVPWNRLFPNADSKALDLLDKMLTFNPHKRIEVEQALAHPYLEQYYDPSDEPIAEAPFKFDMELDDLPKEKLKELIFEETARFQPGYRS
SMILES,ΔTm [1],ΔTm [2],ΔTm [3],ΔTm [4],ΔTm [5],ΔTm [6]
Cc1cc(OCc2nc3ccccc3s2)ccc1NC(=O)Nc1ccc(Cl)c(Cl)c1,0.33 °C,1.38 °C,-0.26 °C,-1.81 °C,-0.19 °C,0.13 °C
CN(C)c1ncc2cc(-c3ccc(-c4ncccc4F)cc3Cl)c(=O)n(C[C@H]3OC[C@H](N)CO3)c2n1,-0.17 °C,0.29 °C,0.68 °C,-0.87 °C,-0.05 °C,-1.8 °C
CC(C)(O)[C@H](F)CN1Cc2cc(NC(=O)c3cnn4cccnc34)c(N3CCOCC3)cc2C1=O,2.02 °C,-0.03 °C,0.59 °C,0.95 °C,0.46 °C,3.04 °C
CN1CCCN(C(=O)c2cccc(-c3ccc(/C=C4/C(=O)Nc5ccc(Cl)cc54)o3)c2)CC1,1.94 °C,2.38 °C,2.04 °C,5.85 °C,-0.12 °C,1.88 °C
N#Cc1c(SCc2csc(-c3ccc(Cl)cc3)n2)nc(N2CCCC2)c(C#N)c1-c1ccc(OCCO)cc1,-0.51 °C,0.34 °C,-2.01 °C,0 °C,4.1 °C,-0.18 °C
COc1cc2nc(C)nc(NC3(c4ccccc4)CC3)c2cc1OC,0.57 °C,0.41 °C,0.15 °C,-0.3 °C,0.33 °C,0.65 °C
CC1(C)CCC(CN2CCN(c3ccc(C(=O)NS(=O)(=O)c4ccc(NCC5CCOCC5)c([N+](=O)[O-])c4)c(Oc4cnc5[nH]ccc5c4)c3)CC2)=C(c2ccc(Cl)cc2)C1,-0.27 °C,1.18 °C,-0.88 °C,-0.99 °C,0.48 °C,0.44 °C
CC(C)(C)OC(=O)CN1C(=O)c2c(OCC(=O)O)cccc2Oc2ccc(C(F)(F)F)cc21,0.48 °C,0.55 °C,0.4 °C,1.17 °C,0.51 °C,-0.28 °C
C[C@@H]1C[C@H](C)CN(c2ncc(Cl)c(Nc3ccc4c(c3)cc(OC(C)(C)C(=O)O)c(=O)n4C)n2)C1,-0.58 °C,0.18 °C,-0.08 °C,-1.47 °C,0.14 °C,0.18 °C
CN(C)C(=O)Cn1cc(-c2ccc(-c3cncc4ccccc34)cc2)cn1,3.4 °C,0.46 °C,1.89 °C,0.72 °C,-0.64 °C,2.96 °C
NC(=O)c1sc2nc(N3CCC(NC[C@H](O)c4ccccn4)CC3)cc(C(F)(F)F)c2c1N,1.22 °C,1 °C,1.86 °C,0.72 °C,0.39 °C,1.06 °C
C1=Cc2ccccc2C(=C2CCN(CCCCc3nnn[nH]3)CC2)c2ccccc21,-0.16 °C,0.18 °C,-0.15 °C,0.27 °C,-0.08 °C,-0.37 °C
O=C(O)[C@]1(Cc2cccc(Nc3nccs3)n2)CC[C@@H](Oc2cccc(Cl)c2F)CC1,17.2 °C,5.36 °C,1.53 °C,8.49 °C,1.32 °C,25.4 °C
O=C(Nc1cccc(Nc2nccc(Nc3cccc(C(F)(F)F)c3)n2)c1)C1CC1,1.63 °C,1.44 °C,1.09 °C,3.86 °C,0.42 °C,
COc1cc2c(cc1CC=C(C)C)C(=O)C[C@@H](c1ccc(O)cc1)O2,0.53 °C,1.21 °C,1.23 °C,-0.03 °C,0.34 °C,-1.38 °C
O=c1cc(C2CCNCC2)n2nc3cccc(Cl)c3c2[nH]1,0.46 °C,-0.11 °C,0.7 °C,0.46 °C,0 °C,-0.12 °C
CCN(C(=O)CO)[C@H]1CN(/C(=N\C#N)Nc2cccc(OC(F)F)c2)N=C1c1ccc(Cl)c(Cl)c1,0.46 °C,0.22 °C,0.23 °C,2.8 °C,-0.24 °C,0.87 °C
Cc1cc2nc(N3CCC(C(=O)NC4CCCC4)CC3)n(C(C)C)c2cc1C,0.22 °C,0.23 °C,0.04 °C,0.31 °C,0 °C,0.01 °C
COc1cc(-c2cc3ncccc3c(O[C@H](C)[C@H]3CNC(=O)C3)n2)cc(OC)c1OC,3.69 °C and 3.1 °C,0.94 °C,3.55 °C and 2.97 °C,-0.33 °C and -0.99 °C,1.84 °C and 1.51 °C,9.58 °C and 8.08 °C
CCS(=O)(=O)Nc1cccc(Oc2cc(F)cc(Nc3ccc(I)cc3F)c2NS(=O)(=O)C2CC2)c1,1.05 °C,0.19 °C,0.44 °C,2.25 °C,-1.88 °C,0.23 °C
Cc1cc(-c2cnc(N)c3c(-c4ccc5scnc5c4)csc23)n(C)n1,7.77 °C,-0.21 °C,0.67 °C,-0.81 °C,-0.07 °C,-0.03 °C
Nc1ncnc2c1c(I)cn2[C@@H]1O[C@H](CO)[C@@H](O)[C@H]1O,2.09 °C,6.73 °C,5.26 °C,2.65 °C,1.65 °C,2.13 °C
CCOC(=O)c1ccc(CN(Cc2ccc(-c3cccc(S(C)(=O)=O)c3)cc2)S(=O)(=O)c2c(C)cc(C)cc2C)o1,-2.07 °C,-2 °C,-1.52 °C,-0.28 °C,-3 °C,-3.1 °C
Fc1cccc(-n2cnc3c(NCc4nc5c(F)c(F)ccc5[nH]4)nc(N4CCOCC4)nc32)c1,1.99 °C,0.74 °C,3.88 °C,1.83 °C,0.22 °C,0.74 °C
Cc1c(CN2CCC3(CC2)CN(c2ncnc4sc(CC(F)(F)F)cc24)C3)ccc2c1cc(C#N)n2CC(N)=O,0.27 °C,-0.01 °C,0.92 °C,0.64 °C,0.12 °C,0.16 °C
O=C(O)c1cc(F)c2nc(N3[C@@H]4CC[C@H]3C[C@@H](OCc3c(-c5ccccc5OC(F)(F)F)noc3C3CC3)C4)sc2c1,0.23 °C,0.38 °C,0.11 °C,-5.45 °C,-0.82 °C,-8.04 °C

SMILES,ΔTm [1],ΔTm [2],ΔTm [3],ΔTm [4],ΔTm [5],ΔTm [6]
CC(=O)c1c(C)c2cnc(Nc3ccc(N4CCN(CCOCCOCCOCCNC(=O)COc5cccc6c5C(=O)N(C5CCC(=O)NC5=O)C6=O)CC4)cn3)nc2n(C2CCCC2)c1=O (stereo not given),-0.65 °C,-0.26 °C,1.49 °C,1.18 °C,-1.16 °C,0.61 °C
CC(=O)c1c(C)c2cnc(Nc3ccc(N4CCNCC4)cn3)nc2n(C2CCCC2)c1=O,0.35 °C and -0.02 °C,1.06 °C and 0.93 °C,0.19 °C and 0.01 °C,0.23 °C and 0.63 °C,0.09 °C and 0.31 °C,-0.85 °C and 0.31 °C
CCNc1ccc(-c2nn(-c3ccccc3C)c3c2C(C)Cc2nc(NC(=O)OC)sc2-3)cn1 (stereo not given),0.34 °C,0.64 °C,0.19 °C,-0.97 °C,-0.13 °C,1.08 °C
OC(c1ccc(-c2ccc(CN3CCN(Cc4ccncc4)CC3)cc2)c(F)c1)(C(F)(F)F)C(F)(F)F,-0.1 °C,0.64 °C,-0.18 °C,-0.86 °C,0.02 °C,-1.1 °C
CC1CNCCc2c1nc1ccnn1c2N1CC(C(=O)N2CCC(C)(C)C2)C1 (stereo not given),0.04 °C,0.37 °C,0.46 °C,-0.58 °C,0.2 °C,-0.21 °C
N#CN1CC[C@H](C(=O)Nc2nc3c(s2)CN(C(=O)CN=[N+]=[N-])CC3)C1,0.16 °C,0.34 °C,0.24 °C,-0.2 °C,0.64 °C,-0.99 °C
O=C(CNC(=O)c1ccc(-c2ccccc2)cc1)NC1CCCc2ccccc21 (stereo not given),0.75 °C,-0.06 °C,-1.78 °C,-2.76 °C,0.17 °C,-1.46 °C
O=C(Nc1ccccc1C(=O)O)c1cc(S(=O)(=O)c2ccccc2)ccc1Cl,0.07 °C,1.6 °C,0.6 °C,0.85 °C,0.86 °C,1.09 °C
Cc1c(N2CCCC2)nc2ccc(Br)cc2c1C(=O)NC[C@H](CCC(=O)O)c1ccccc1Cl,-0.28 °C and -0.08 °C,-0.21 °C and 0.71 °C,-0.02 °C and 0.51 °C,-0.57 °C and -1.1 °C,-0.65 °C and 0.37 °C,-0.24 °C and -0.2 °C
CO[C@H]1CC[C@H](N(c2cc(F)c(Oc3ncc(Cn4nccn4)cc3C(F)(F)F)cc2C(=O)O)C(=O)[C@H]2CC[C@H](C)CC2)CC1,-0.55 °C,-0.98 °C,-0.04 °C,-1.43 °C,0.48 °C,-0.75 °C
CNS(=O)(=O)c1ccc(N(C)C)c(Nc2ncnc3cc(OC)c(OC)cc23)c1,3.42 °C,-0.02 °C,0.23 °C,-0.61 °C,0.24 °C,-1.08 °C
CC(=O)c1c(C)c2cnc(Nc3ccn(C)n3)nc2n(C2CCCC2)c1=O,-0.44 °C,-0.29 °C,-0.59 °C,2.32 °C,0.48 °C,0.47 °C
O=C(O)CCCCN(CCc1cc(F)ccc1OCc1ccc(-c2ccc(C(F)(F)F)cc2)cc1)Cc1ccc(C(=O)O)cc1,0.64 °C,-0.19 °C,0.21 °C,-1.11 °C,-0.69 °C,0.32 °C
CN1C(=O)Cc2ccc(-c3ccc(C[C@@H](C#N)NC(=O)[C@@H]4N[C@H]5CC[C@@H]4C5)c(F)c3)cc21,-0.52 °C,0.33 °C,0.17 °C,-0.31 °C,-0.2 °C,-0.07 °C
CNc1oc(-c2cccc3ccccc23)nc1C#N,0.54 °C,0.95 °C,-0.04 °C,0.49 °C,0.02 °C,0.57 °C
COc1cc(C(=O)NCCOCCOCCOCCC(=O)Nc2cccc3c2C(=O)N(C2CCC(=O)NC2=O)C3=O)ccc1Nc1ncc(C(F)(F)F)c(Oc2cccc3c2C(=O)CC3)n1 (stereo not given),-0.1 °C,-0.45 °C,-2.13 °C,-0.22 °C,-2.51 °C,0.92 °C
COc1cc(F)ccc1-c1ncnc(Nc2cccc(C[S@](C)(=N)=O)c2)n1,2.58 °C,3.09 °C,0.27 °C,10.1 °C,0.36 °C,3.39 °C
COC(=O)Nc1nc2c(s1)-c1c(c(-c3cccnc3)nn1-c1ccc(C3(N(C)C)CC3)cc1)CC2,0.57 °C,0.64 °C,-0.25 °C,-0.71 °C,0.36 °C,-0.79 °C
CNc1nc(Nc2ccc(C(=O)N3CCOCC3)cc2OC)ncc1Cl,0.4 °C,0.09 °C,-0.01 °C,-0.95 °C,0.36 °C,3.14 °C
N#C/C(=C\c1ccc(O)c(O)c1)C(=O)OCCc1cccs1,2.18 °C,1.1 °C,2.15 °C,0.01 °C,0.37 °C,4.16 °C
CC(=O)N1CCC(c2ccc(C(=O)NC3=NCCN3)cc2C(F)(F)F)CC1,0.33 °C,0.15 °C,0.3 °C,-0.03 °C,0.1 °C,-0.15 °C
CNC(=O)c1nnc(NC(=O)C2CC2)cc1Nc1cccc(-c2ncn(C)n2)c1OC,3.38 °C,0.57 °C,0.11 °C,5.87 °C,0.36 °C,0.41 °C
CC[C@H](Nc1c(C#N)c(-c2ccc(-c3cccc(C)c3F)cc2)nc2cnccc12)C(=O)O,1.4 °C,-0.67 °C,-0.79 °C,-0.59 °C,-0.11 °C,2.03 °C
COc1cnccc1Nc1nc(-c2nn(Cc3c(F)cc(OCCO)cc3F)c3ccccc23)ncc1OC,-0.43 °C,-0.62 °C,-2.9 °C,-5.93 °C,-0.07 °C,-1.95 °C
CCOc1cc(CC(=O)N[C@@H](CC(C)C)c2ccccc2N2CCCCC2)ccc1C(=O)O,-0.58 °C,0.05 °C,-0.05 °C,0.38 °C,-0.15 °C,-0.16 °C
